# Measured potencies and affinities stand elsewhere. Active and inactive are the calls of the source. The rule behind the calls is not given here.
# Target: KSHV LANA C-terminal domain (residues 932-1162) binding to LBS DNA (UniProt O40947)
# Assay: KSHV LANA DNA-binding disruption – biochemical, fluorescence polarization, cherry-picked samples, dose response (AID 504725)
# Settings: MBP-C-LANA / FAM-LBS DNA fluorescence polarization, percent change from plate compound-well median; series mostly up to 35 µM; activity change, negative = inhibition: at the top concentration
row,Structure (SMILES),"activity change, negative = inhibition"
1,COc1cc(SC)ccc1C(=O)Nc1nc(C)cs1,-2.79% (inactive)
2,O=C(O)CC1(CC(=O)NCc2ccncc2)CCCCC1,0.912% (inactive)
3,CC(Sc1ncccn1)C(=O)NNC(=O)c1cccc(Cl)c1 (stereo not drawn),-2.31% (inactive)
4,COc1ccc(Cl)cc1C(=O)NNC(=O)c1cc2ccccc2o1,0.508% (inactive)
5,COc1ccc(NC(=O)CN(C)CC(=O)Nc2ccc(N3CCOCC3)cc2)c([N+](=O)[O-])c1,-0.918% (inactive)
6,O=C(O)/C(=C\c1cccs1)Sc1nnc(-c2ccc(F)cc2)o1,2.45% (inactive)
7,Cc1ccc(N2CC(C(=O)Nc3nnc(SCC(=O)Nc4nc(C)cs4)s3)CC2=O)cc1 (stereo not drawn),-1.12% (inactive)
8,Cc1c(C#N)c(=O)c(-[n+]2ccccc2)c([S-])n1-c1ccc(Cl)cc1,3.76% (inactive)
9,COc1ccc(-c2cc(C(F)(F)F)n3ncc(C(=O)N4CCCCC4c4cccnc4)c3n2)cc1 (stereo not drawn),1.27% (inactive)
10,Cc1cc(NS(=O)(=O)c2ccc(Nc3nc(-c4sc(N)nc4C)cs3)cc2)no1,-10.2% (inactive)
11,CCCCn1c(NS(=O)(=O)c2ccc(C)cc2)c(S(=O)(=O)c2ccccc2)c2nc3ccccc3nc21,-17.6% (inactive)
12,Cc1nc2c(=O)[nH]c(=S)[nH]c2[nH]c1=O,-11.5% (inactive)
13,CCn1c(CN2CCCCC2)nc2cc(S(=O)(=O)N3CCCCC3)ccc21,2.61% (inactive)
14,COc1ccc(/C=C/C(=O)NC(=S)Nc2ccc(S(N)(=O)=O)cc2)cc1,-5.56% (inactive)
15,COc1cccc2[nH]c(C(=O)NC(C)c3ccccc3)cc12 (stereo not drawn),-2.36% (inactive)
16,O=C(COc1cccc(F)c1)Nc1nc(-c2cccnc2)cs1,3.12% (inactive)
17,CCN(CC(=O)NCc1cccs1)C(=O)c1ccc(S(=O)(=O)Nc2ccccc2C)cc1,1.8% (inactive)
18,CCCN(CCC)C(=O)C1c2ccccc2Oc2ccccc21,2.82% (inactive)
19,CCCc1cc(=O)oc2cc(C)cc(OCC(=O)O)c12,-0.34% (inactive)

row,Structure (SMILES),"activity change, negative = inhibition"
1,Cc1[nH][nH]c(=O)c1C(c1ccc(-c2ccc(Cl)c(C(=O)O)c2)o1)c1c(C)[nH][nH]c1=O,-11.2% (inactive)
2,CCOC(=O)C1=C(COC(=O)c2ccc([N+](=O)[O-])s2)NC(=O)NC1C (stereo not drawn),-6.39% (inactive)
3,COc1ccc(-c2cnc3n2CCCCC3)cc1,0.703% (inactive)
4,Cc1cccnc1NC1(C(F)(F)F)N=C2SCCN2C1=O (stereo not drawn),1.44% (inactive)
5,CSc1ncccc1C(=O)OCCCC(=O)c1ccc(F)cc1,3.3% (inactive)
6,Nc1nnc(CC(=O)N/N=C/c2cc([N+](=O)[O-])cc(Br)c2O)s1,-3.27% (inactive)
7,COc1cccc(OCCCn2cc(/C=C3/C(=N)N4C=C(C)SC4=NC3=O)c3ccccc32)c1,-11.7% (inactive)
8,NC(=S)N/N=C/c1ccc(-c2ccc([N+](=O)[O-])cc2)o1,18% (inactive)
9,Cn1c(=O)c2c(nc(SCC(=O)NCc3ccc4c(c3)OCO4)n2Cc2ccc(Cl)cc2)n(C)c1=O,2.38% (inactive)
10,CCN(C(=O)c1cccc(S(=O)(=O)N2CCc3ccccc32)c1)C1CCS(=O)(=O)C1 (stereo not drawn),-0.651% (inactive)
11,Oc1ccc(-c2nc3ccccn3c2NCc2ccco2)cc1,0.047% (inactive)
12,COc1ccc(C)cc1NC(=O)C(OC(=O)c1cnccn1)c1ccccc1 (stereo not drawn),-8.66% (inactive)
13,CCOC(=O)c1c(C)n(C)c2ccc(OCCN(C)C)cc12,-3.37% (inactive)
14,Cc1cccc(NC(=O)CN2C(=O)NC(C)(c3ccc4ccccc4c3)C2=O)n1 (stereo not drawn),-1.85% (inactive)
15,O=[N+]([O-])c1cc(-n2cnnn2)ccc1N1CCC(Cc2ccccc2)CC1,-0.279% (inactive)
16,CCOc1ccc(S(=O)(=O)N(C)c2ccc(OCC(=O)NC3=NCCS3)cc2)cc1,-4.63% (inactive)
17,O=C(O)C1(c2ccccc2)CCN(S(=O)(=O)c2ccc(Cl)s2)CC1,-3.28% (inactive)
18,COc1ccc(C(C)=O)cc1CN(C)C,0.24% (inactive)
19,COC(=O)c1ccc(OCC(O)CN2CCC(C)CC2)cc1 (stereo not drawn),-1.1% (inactive)

# From PubChem BioAssay AID504725 (Broad Institute, 2011)
